{"source": "PubChem BioAssay (Tox21)", "note": "Results filed as inconclusive are left out. Values without a mark were called inactive. The source made the active and inactive calls. Calls come from the whole dose curve. % is set by controls: 0 for no effect and ±100 for the full control effect."}
{"test": "qHTS assay to identify small molecule agonists or antagonists of the thyroid stimulating hormone receptor (TSHR) signaling pathway - wild type cell line counter screen (AID 1259384)", "conditions": "HEK293 wild type, cAMP HTRF counter-screen, active compounds read high; series mostly up to 92.4 µM; cAMP activity change: at the top concentration", "source_text": "U.S. Tox21 Program National Center for Advancing Translational Sciences [NCATS] NIH Chemical Genomics Center [NCGC] U.S. Environmental Protection Agency [EPA] National Institutes of Environmental Health Sciences [NIEHS] National Toxicology Program [NTP] U.S. Food and Drug Administration [FDA] Tox21 Assay Overview: TSHR is the receptor for thyrotropin (thyroid stimulating hormone or TSH), a member of the glycoprotein hormone family. TSH is released by the anterior pituitary gland and is the main regulator of thyroid gland growth and development. Upon binding circulating thyrotropin, a G-protein signal cascade activates adenylyl cyclase and […] cAMP concentration is increased. cAMP is a key second messenger involved extensively in cellular signal transduction pathways associated with the majority of G-protein coupled receptors (GPCRs). The activation of these GPCRs by neurotransmitters, lipids, nucleotides, peptides and hormones results in the activation or the inhibition of plasma membrane-bound adenylate cyclase through heterotrimeric G-proteins. A cell-based TSHR-Hek293 assay can be used to identify TSHR agonists. To eliminate the false positive compounds identified from screening a cell-based TSHR-Hek293 cell line, cAMP assay in a wild type Hek293 cells was used as a counter screening.\nTox21 Assay Protocol Summary: Hek293 cells (wild type) were dispensed at 800 cells/4 uL/well in 1536-well white plates using a Multidrop dispenser. After the assay plates were incubated at a 37 C/5% CO2 incubator for 18 hrs, 23 nL of compounds dissolved in DMSO, positive controls or DMSO only was transferred to the assay plate by a pin tool, followed by 1 ul medium containing Ro20-1724. After 30 min of incubation at room temperature, 2.5 ul/well of cAMP-d2 and 2.5 ul/well of anti-cAMP-cryptate were added respectively into the assay plates using a Flying Reagent Dispenser. The plates were incubated at room temperature for 1 hr. The fluorescence intensity in the plates was measured using an Envision plate reader. Each test compound was measured at 15 concentrations and in triplicates.", "units": {"cAMP activity change": "%"}}
{"smiles": "Cc1cc(C)cc(C)c1", "outcome": "inactive"}
{"smiles": "CCOP(=S)(OCC)O/N=C(\\C#N)c1ccccc1", "outcome": "inactive"}
{"smiles": "CC(C)C(=O)OCC(C)(C)C(OC(=O)C(C)C)C(C)C", "note": "(stereo not given)", "outcome": "inactive"}
{"smiles": "CCCCOCCOP(=O)(OCCOCCCC)OCCOCCCC", "outcome": "inactive"}
{"smiles": "Nc1ccc(Cl)cc1N", "outcome": "inactive"}
{"smiles": "Cc1ccc2c(c1N)C(=O)c1ccccc1C2=O", "outcome": "inactive"}
{"smiles": "C=CCc1ccc(OC)cc1", "outcome": "inactive"}
{"smiles": "C=C(C)C(=O)OCC1CO1", "note": "(stereo not given)", "outcome": "inactive"}
{"smiles": "CCOC(=O)C(C)OC(=O)c1cc(Oc2ccc(C(F)(F)F)cc2Cl)ccc1[N+](=O)[O-]", "note": "(stereo not given)", "outcome": "inactive"}
{"smiles": "N#Cc1cc(Br)c(O)c(Br)c1", "cAMP activity change": 0.41}
{"smiles": "CCc1cccc(CC)c1N(COC)C(=O)CCl", "outcome": "inactive"}
{"smiles": "CCCCN(CC)c1c([N+](=O)[O-])cc(C(F)(F)F)cc1[N+](=O)[O-]", "outcome": "inactive"}
{"smiles": "COC(=O)c1sccc1S(=O)(=O)NC(=O)Nc1nc(C)nc(OC)n1", "outcome": "inactive"}
{"smiles": "CCN(CC)N=O", "outcome": "inactive"}
{"smiles": "CC(C)(c1cc(Cl)c(O)c(Cl)c1)c1cc(Cl)c(O)c(Cl)c1", "outcome": "inactive"}
{"smiles": "N#CC(Br)Br", "outcome": "inactive"}
{"smiles": "CN(C)c1ccc(C(=O)c2ccc(N(C)C)cc2)cc1", "outcome": "inactive"}
{"smiles": "O=C(CCl)c1ccccc1", "outcome": "inactive"}
{"smiles": "CN(C)C(=O)Nc1ccc(Cl)cc1", "outcome": "inactive"}
{"smiles": "Nn1cnnc1", "outcome": "inactive"}
{"smiles": "CCC(CC)Nc1c([N+](=O)[O-])cc(C)c(C)c1[N+](=O)[O-]", "outcome": "inactive"}
{"smiles": "CCCCC(CC)COC(=O)c1ccc(C(=O)OCC(CC)CCCC)c(C(=O)OCC(CC)CCCC)c1", "note": "(stereo not given)", "outcome": "inactive"}
{"smiles": "CCCCCc1cc(O)cc(O)c1", "outcome": "inactive"}
{"smiles": "Oc1c(Cl)c(Cl)c(Cl)c(Cl)c1Cl", "outcome": "inactive"}
{"smiles": "Nc1cccnc1", "outcome": "inactive"}
{"smiles": "O=P(Oc1ccccc1)(Oc1ccccc1)Oc1ccccc1", "outcome": "inactive"}
{"smiles": "CCN(CC)C(=O)/C(Cl)=C(\\C)OP(=O)(OC)OC", "outcome": "inactive"}
{"smiles": "Cc1ccc(OP(=O)(Oc2ccc(C)cc2)Oc2ccc(C)cc2)cc1", "outcome": "inactive"}
{"smiles": "CC(C)N(C(=O)SCC(Cl)=C(Cl)Cl)C(C)C", "outcome": "inactive"}
{"smiles": "O=C(O)C(F)(F)C(F)(F)C(F)(F)C(F)(F)C(F)(F)C(F)(F)C(F)(F)F", "outcome": "inactive"}
{"smiles": "O=C1C=CC(=O)C=C1", "outcome": "inactive"}
{"smiles": "NNC(=S)NN", "outcome": "inactive"}
{"smiles": "c1nc[nH]n1", "outcome": "inactive"}
{"smiles": "O=[N+]([O-])c1ccc(O)c([N+](=O)[O-])c1", "outcome": "inactive"}
{"smiles": "CCOc1cc(Oc2ccc(C(F)(F)F)cc2Cl)ccc1[N+](=O)[O-]", "outcome": "inactive"}
{"smiles": "C1=Cc2cccc3cccc1c23", "outcome": "inactive"}
{"smiles": "Cc1ccc(N)c(N)c1", "outcome": "inactive"}
{"smiles": "CNC(=O)Oc1cccc2c1OC(C)(C)O2", "outcome": "inactive"}
{"smiles": "O=C(Nc1ccc(Br)cc1)c1cc(Br)cc(Br)c1O", "outcome": "inactive"}
{"smiles": "C#CCOS(=O)OC1CCCCC1Oc1ccc(C(C)(C)C)cc1", "note": "(stereo not given)", "outcome": "inactive"}
